PubChem BioAssay AID492949 (National Center for Advancing Translational Sciences (NCATS), 2010)
Results filed as inconclusive are left out. Calls of active or inactive are those of the source. The call rests on the fitted dose curve; in most records, active means well fitted activation curve with a large enough effect; inconclusive means small, poorly fitted or top-dose-only effect; inactive means no such curve, though single readings can be large or run the other way.

What follows are compounds tested against Relaxin receptor 1 (Homo sapiens) (UniProt Q9HBX9) (assay: qHTS Assay for Agonists of the Relaxin Receptor RXFP1: THP1 Hit Validation). Details: THP1-RXFP1 cells, cAMP TR-FRET, 30 min; series mostly up to 115 µM.
Description: The relaxin hormone is involved in the variety of biological functions in normal tissues and diseases. The role of relaxin is well-established in female reproduction and parturition, mammary gland and endometrial development, maintenance of myometrial quiescence during pregnancy. Relaxin signaling through its G protein-coupled receptor (GPCR) RXFP1 results in ECM remodeling through regulation of collagen deposition, cell invasiveness, proliferation and overall tissue homeostasis. […] Recombinant human relaxin (rhRlx) is currently being tested in clinical trials as a protective agent in congestive heart failure, in treating severe preeclampsia, and as an anti-fibrotic agent in systemic sclerosis.
Upon relaxin binding RXFP1 activation leads to the activation of adenylate cyclase (AC) via Gs. cAMP will activate PKA, which phosphorylates many signaling proteins. Thus, detection of cAMP increase is an easy and reliable indication of relaxin receptor activation. To screen for agonists of the relaxin receptor, a THP1 cell line stably transfected with RXFP1 was used. RXFP1 activation was assayed by changes in cAMP levels as detected with a time-resolved fluorescence energy transfer (TR-FRET) cAMP detection kit.
NIH Chemical Genomics Center [NCGC]
NIH Molecular Libraries Probe Production Centers Network [MLPCN]
Assay Submitter (PI): Alexander Agoulnik
NCGC Assay Protocol Summary:
This is a cell-based assay for cAMP second messenger response to screen for agonists of the RXFP1 receptor. The assay was conducted in the presence of a PDE4 inhibitor (Ro 20174). The cells were lysed and the cAMP levels were measured with a TR-FRET cAMP kit. Presence of cAMP in the cell lysate disrupts binding between the cryptate-labeled anti-cAMP and d2-labeled cAMP pair, leading to a decrease in the TR-FRET signal. Data were normalized to the controls for basal activity (buffer only) and 100% activity (29 nM porcine relaxin). The EC50 values were determined from concentration-response data modeled with the standard Hill equation
1536-well assay protocol for the THP1 RXFP1 cAMP assay:
(1) Add 3 ul THP1 RXFP1 cell culture. 2000 cells/well in DMEM/F12, 10% FBS, 1x Pen/Strep (dispensed offline with MultiDrop Combi).
(3) Add 23 nl compounds in DMSO solution. Final concentration was 0.5 - 58 uM.
(4) Incubate 30 min at 37C, 5% CO2.
(5) Add 1 ul cAMP-d2 in lysis buffer (HTRF cAMP HiRange kit, CisBio).
(6) Add 1 ul anti-cAMP antibody-cryptate in lysis buffer (HTRF cAMP HiRange kit, CisBio).
(7) Incubate 30 min at room temperature.
(6) Detect the assay plate in a ViewLux plate reader (PerkinElmer) with Ex=320 nm, Em1=615 nm and Em2=665 nm.
Keywords: relaxin, RXFP1, RXFP2, G-protein coupled receptor, cAMP, agonist, high throughput screening, MLSMR, MLSCN, NIH Roadmap, qHTS and NCGC
Further: nearly all actives have a fitted effect of over 60% in size.
Potency means the concentration at half of the fitted maximal effect.

Relaxin receptor 1 (Homo sapiens), sequence (Q9HBX9 whole entry, looked up): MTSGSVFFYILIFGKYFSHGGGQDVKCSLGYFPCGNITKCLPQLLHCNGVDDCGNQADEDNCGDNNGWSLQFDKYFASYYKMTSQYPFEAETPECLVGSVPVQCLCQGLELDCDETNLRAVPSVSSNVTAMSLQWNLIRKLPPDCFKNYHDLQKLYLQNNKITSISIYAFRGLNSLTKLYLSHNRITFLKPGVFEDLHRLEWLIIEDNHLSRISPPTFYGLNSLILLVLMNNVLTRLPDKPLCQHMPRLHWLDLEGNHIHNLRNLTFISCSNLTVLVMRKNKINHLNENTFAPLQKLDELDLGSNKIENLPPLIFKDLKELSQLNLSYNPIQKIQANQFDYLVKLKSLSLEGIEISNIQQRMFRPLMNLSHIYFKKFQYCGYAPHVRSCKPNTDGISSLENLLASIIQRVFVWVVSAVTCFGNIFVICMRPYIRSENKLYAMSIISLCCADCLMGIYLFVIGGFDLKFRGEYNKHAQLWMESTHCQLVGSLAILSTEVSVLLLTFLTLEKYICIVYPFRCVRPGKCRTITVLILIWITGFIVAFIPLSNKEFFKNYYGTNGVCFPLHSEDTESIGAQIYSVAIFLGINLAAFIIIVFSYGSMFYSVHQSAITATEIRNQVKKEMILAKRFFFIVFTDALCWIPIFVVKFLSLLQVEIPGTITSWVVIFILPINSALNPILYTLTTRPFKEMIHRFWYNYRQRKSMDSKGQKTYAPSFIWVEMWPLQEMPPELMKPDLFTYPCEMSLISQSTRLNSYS

SMILES	Potency
O=C(Nc1ccccc1C(=O)Nc1ccc(F)cc1)c1ccco1	inactive
COC(=O)Cn1cnc2c(C#N)c3n(c2c1=O)CCCC3	24.5 µM (active)
CCOC(=O)c1sc(NC(=O)CCc2ccc(OC)cc2)nc1C	17.3 µM (active)
C=C(C)C(=O)Nc1cccc(C2=NOC3(C2)C[C@@H](C(N)=O)N(C(=O)c2ccc(Cl)cc2)C3)c1 (stereo not given in full)	inactive
Cc1cccc(-c2nnc(SCC(=O)NC3CC3)n2C)c1	inactive
CCN(CC)CCCCCC(=O)Nc1ccccc1C(=O)Nc1ccccc1	inactive
Cc1ccc(-n2c(=S)[nH]c3sc4c(c3c2=O)CCC4)cc1	8.68 µM (active)
C=CCNc1ncnc2c1ncn2C1OC(CO)C(O)C1O (stereo not given)	inactive
COc1ccc(C(C)=O)cc1Cn1cnc2c(cnn2C)c1=O	13.8 µM (active)
Brc1ccc(-c2nn3c(-c4ccco4)nnc3s2)o1	17.3 µM (active)
Cc1ccccc1NC(=O)CNc1ccccc1C(=O)NCc1ccco1	inactive
CC(C)n1cnc2c(N(C)c3cccc(Cl)c3)nc(N(CCO)CCO)nc21	inactive
CN(C)S(=O)(=O)c1ccc(C(=O)OCC(=O)Nc2cccnc2Cl)cc1	19.4 µM (active)
O=c1oc2cc(O)c(Cl)cc2c2ccccc12	8.68 µM (active)
O=C(O)CSc1ccnc2cc(Cl)ccc12	21.8 µM (active)
Nc1cc2ccncc2c2ccccc12	inactive
CN1C(=O)c2ccc(C(=O)Nc3ccc(Br)cn3)cc2C1=O	21.8 µM (active)
CCc1nnc(NC(=O)CSc2nc(C)nc3c2c(=O)n(C)c(=O)n3C)s1	10.9 µM (active)
COc1ccc(/C=C2/SC(=O)N(CCC(=O)Nc3ccc(C)cc3)C2=O)cc1OC	inactive
CCN(CC)S(=O)(=O)c1ccc(N2CCOCC2)c(NC(=O)c2cccc(C#N)c2)c1	27.5 µM (active)

SMILES	Potency
COC(=O)c1c(N2C(=O)CC(Sc3ncccc3C(=O)O)C2=O)sc(C)c1C (stereo not given)	inactive
O=C(O)c1cc(-c2ccc(Br)s2)nc2ccccc12	3.08 µM (active)
COc1ccc(Cl)cc1-c1n[nH]c(=S)o1	6.15 µM (active)
O=C(COc1ncnc2scc(-c3ccccc3)c12)NCCN1C(=O)CSC1=O	19.4 µM (active)
CCCC(=O)Nc1ncnc2c1ncn2[C@@H]1O[C@@H]2COP(=O)(O)O[C@H]2[C@H]1OC(=O)CCC	1.23 µM (active)
O=C(Nc1ccccc1C(=O)N1CCOCC1)c1ccco1	inactive
CC(=O)c1sc(NC(=O)C(C)C)nc1C	19.4 µM (active)
CCN(CC)S(=O)(=O)c1ccc(C)c(NC(=O)Cn2cnc3cc([N+](=O)[O-])ccc3c2=O)c1	12.3 µM (active)
Cc1ccc(-n2nnc3c(=O)n(CC(=O)NCC4CCCO4)cnc32)cc1 (stereo not given)	15.5 µM (active)
O=C(Nc1ccccc1C(=O)N1CCCCC1)c1ccco1	inactive
COC(=O)[C@@H]1C[C@@]2(O)[C@H](O)[C@H](O)[C@H](O)C[C@H]2N1Cc1cc(F)ccc1F	inactive
CCN(CC)c1ccc(S(=O)(=O)N2CCOCC2)cc1NC(=O)CSc1nncn1C	15.4 µM (active)
O=C(Nc1cccc(C(F)(F)F)c1)c1ccccc1NC(=O)C1CCCCC1	inactive
CCn1c(=O)c2cc(C(=O)Nc3cccc(C(C)=O)c3)sc2c2ccccc21	inactive
Cc1cccn2c(=O)c(/C=C3\SC(=S)NC3=O)c(NCCCN3CCOCC3)nc12	4.88 µM (active)
Cc1cccc2cc(C#N)c(SCC(=O)NCc3cccs3)nc12	19.4 µM (active)
O=C(O)c1ccc(N=C2NC(=O)C(CO)(CO)S2)cc1	inactive
CC1(C(=O)Nc2nc3ccccc3s2)CC1(Br)Br (stereo not given)	inactive
CC(NC(=O)c1ccccc1NC(=O)c1ccco1)C(=O)O (stereo not given)	inactive
O=C(O)c1cc(-c2ccco2)nc2ccc(Br)cc12	19.4 µM (active)
